Compound activity deposited in PubChem by The Scripps Research Institute Molecular Screening Center.
Rows were chosen to be rich in hits. Some 2.3% of all compounds tested hit in one or more screens of this group.
GSTO1 counter: inhibitors of recombinant GSTO1, primary screen, counter-screen for RBBP9 inhibitor project, biochemical, fluorescence polarization; activity-based probe fluorescence polarization; inhibition, % at 5.96 µM; actives 1.1% (n = 300,000);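 active = inhibition above the campaign mean inhibition plus 3 SD, cut at about 35% in these data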;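 note: 0% = GSTO1-1 with DMSO and 100% = wells lacking GSTO1-1 enzyme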
Target sequence (P78417 whole entry, looked up): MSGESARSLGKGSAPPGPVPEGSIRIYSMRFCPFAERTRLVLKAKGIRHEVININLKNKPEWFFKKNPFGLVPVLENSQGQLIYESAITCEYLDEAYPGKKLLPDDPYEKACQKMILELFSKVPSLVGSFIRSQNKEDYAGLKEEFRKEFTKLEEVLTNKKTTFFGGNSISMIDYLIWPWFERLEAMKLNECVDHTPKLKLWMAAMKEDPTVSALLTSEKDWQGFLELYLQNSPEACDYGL
pPAFAH inh: pPAFAH enzyme inhibitors, primary screen, biochemical, fluorescence polarization, human | recombinant pPAFAH, FP-rhodamine probe fluorescence polarization | actives 1.5% (n = 330,000) | inhibition, % at 3.39 µM;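 active = inhibition above the mean inhibition across the screen plus 3 SD, cut at about 25% in these data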;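 note: inhibitors block binding of the rhodamine activity-based probe so polarization drops; 0% = enzyme with DMSO and 100% = wells lacking pPAFAH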
Target sequence (Q13093 whole entry, looked up): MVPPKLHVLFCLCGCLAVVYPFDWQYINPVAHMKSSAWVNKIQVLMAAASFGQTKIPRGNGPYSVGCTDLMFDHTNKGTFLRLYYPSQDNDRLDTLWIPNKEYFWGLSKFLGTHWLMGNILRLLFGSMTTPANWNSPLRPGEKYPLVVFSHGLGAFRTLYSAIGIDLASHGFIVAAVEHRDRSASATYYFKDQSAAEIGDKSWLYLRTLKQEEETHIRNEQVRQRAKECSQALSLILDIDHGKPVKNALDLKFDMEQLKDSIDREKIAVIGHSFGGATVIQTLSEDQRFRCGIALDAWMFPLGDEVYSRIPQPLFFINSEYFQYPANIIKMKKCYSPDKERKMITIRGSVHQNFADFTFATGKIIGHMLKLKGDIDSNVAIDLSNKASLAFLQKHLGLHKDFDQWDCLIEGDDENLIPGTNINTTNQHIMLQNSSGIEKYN
PME-1 inh: PME-1 inhibitors via competitive probe labeling, primary screen, biochemical, fluorescence polarization, FP-Rh probe, HTS; Protein phosphatase methylesterase 1 (Homo sapiens), Q9Y570; recombinant PME-1; inhibition, % at 5.9 µM; actives 0.53% (n = 320,000); AID 2130, 2009;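 active = inhibition above the campaign mean of all compounds plus 3 SD, cut at about 26% in these data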;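 note: competitive labeling of PME-1 active site by serine hydrolase directed probe; 0% = PME-1 with DMSO and 100% = wells lacking PME-1 enzyme; inhibitors block probe labeling so polarization falls and inhibition rises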
PAD4 FP inh: human PAD4 inhibitors, primary screen, biochemical, fluorescence polarization, 1536-well format; actives 0.41% (n = 330,000); AID 485272, 2010; inhibition, % at 6.36 µM; recombinant PAD4, RCA probe fluorescence polarization;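 active = percent inhibition above a cutoff equal to the mean of all tested compounds plus 3 SD, cut at about 15% in these data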;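 note: 0% = PAD4 with RCA probe and DMSO and 100% = probe without PAD4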
Fam108B inh: mouse Fam108B serine hydrolase inhibitors, primary screen, counter-screen for RBBP9 inhibitor project, biochemical, fluorescence polarization; recombinant Fam108B, FP-Rh probe fluorescence polarization; inhibition, % at 9.51 µM; actives 0.33% (n = 300,000); AID 1947, 2009;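 active = inhibition above the screen mean inhibition plus 3 SD, computed separately per campaign, cut at about 18% in these data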;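 note: inhibitors lower polarization as less probe binds the enzyme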
Fam108b confirm: mouse Fam108b serine hydrolase inhibitors, confirmation, counter-screen for RBBP9 inhibitor project, biochemical, fluorescence polarization, triplicate; recombinant Fam108b, FP-Rh probe fluorescence polarization; AID 1978, 2009; shares compounds with Fam108B inh; actives 44% (n = 930); inhibition, % at 9.51 µM;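 active = inhibition above a limit from the primary screen, the mean over all compounds plus 3 SD, cut at about 19% in these data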;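 note: 0% = median of active Fam108b wells and 100% = catalytically dead S170A mutant; inhibitors free the probe so polarization falls as inhibition rises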
Fam108b inh: inhibition of mouse Fam108b by HTS hits, late-stage follow-up, biochemical, gel-based ABPP, soluble recombinant form; AID 588649, 2011; shares compounds with Fam108B inh; actives 44% (n = 260); fluorophosphonate probe; inhibition, % at 20 µM; in the data active = inhibition above about 40%
GSTO1 inh conf: GSTO1 inhibitor hit confirmation, counter-screen for RBBP9 inhibitor project, biochemical, fluorescence polarization, triplicate. shares compounds with GSTO1 counter. recombinant GSTO1, probe fluorescence polarization. inhibition, % at 5.96 µM. actives 54% (n = 2,400);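 active = inhibition above the primary screen's cutoff, its mean inhibition plus 3 SD, cut at about 35% in these data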;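 note: loss of polarization as inhibitors block binding of rhodamine sulfonate ester activity probe; 0% = GSTO1 with DMSO and 100% = wells lacking GSTO1 enzyme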
pPAFAH confirm: pPAFAH (PLA2G7) enzyme inhibitors, confirmation, biochemical, fluorescence polarization, human | shares compounds with pPAFAH inh | recombinant pPAFAH, FP-Rh probe fluorescence polarization | inhibition, % at 3.39 µM | actives 72% (n = 2,300) | AID 463230, 2010;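 active = mean inhibition of the triplicate above the hit cutoff set for the earlier primary screen, cut at about 25% in these data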;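 note: 0% = enzyme with DMSO and 100% = wells lacking pPAFAH enzyme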
PAD4 FP conf: human PAD4 inhibitors, confirmation, biochemical, fluorescence polarization. shares compounds with PAD4 FP inh. recombinant PAD4, RCA probe fluorescence polarization. inhibition, % at 6.36 µM. actives 28% (n = 1,200);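 active = mean inhibition across replicates above the hit cutoff set by the earlier primary screen, cut at about 15% in these data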;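 note: inhibitors block active-site labeling by the probe so polarization falls; 0% = PAD4 with probe and DMSO and 100% = probe without PAD4 enzyme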
An asterisk follows results filed as active; x = not tested or not shown.

SMILES	GSTO1 counter	pPAFAH inh	PME-1 inh	PAD4 FP inh	Fam108B inh	GSTO1 inh conf	others
Cc1cccc(NC(=O)c2ccc(NS(=O)(=O)c3c(C)noc3C)cc2)c1	-7	13	-7	5	-1	x
O=[N+]([O-])c1ccc(Cl)c2c1C1C=CCC1C(c1ccccn1)N2 (stereo unspecified)	39*	37*	5	9	7	8	pPAFAH confirm=7
O=C(COC(=O)CN1C(=O)c2ccccc2C1=O)Nc1cccc(F)c1	x	2	-5	-5	x	x
O=C1C(Nc2ccccc2)=CC(=NS(=O)(=O)c2cccs2)c2ccccc21	x	x	x	x	x	x	Fam108b inh=0
CCN(CC)CC(C)CNC(=O)CN1C(=O)CSc2ccc(S(=O)(=O)N3CCOCC3)cc21 (stereo unspecified)	-4	2	-3	-3	0	x
Cc1cc(C)c(S(=O)(=O)/N=C2/C=C(Sc3ncn[nH]3)C(=O)c3ccccc32)cc1C	84*	10	31*	30*	52*	87*	Fam108b confirm=28*;PAD4 FP conf=5
COC(=O)CCC(=O)OC1(C)C(=O)C=C2C=C(C3CC3)N(C3CC3)C=C2C1=O (stereo unspecified)	52*	3	5	25*	1	20	PAD4 FP conf=-5
CCOC(=O)Cc1csc(NC(=O)c2sc3nc4c(C)cc(C)cc4cc3c2N)n1	5	2	86*	-1	23*	x	Fam108b confirm=4
COc1cccc2c1C(=O)c1c(O)c3c(c(O)c1C2=O)C[C@@](O)(C(=O)CO)C[C@@H]3O[C@H]1C[C@H](N)[C@@H](O)[C@H](C)O1	44*	60*	46*	56*	36*	33	Fam108b confirm=35*;Fam108b inh=35;pPAFAH confirm=45*;PAD4 FP conf=64*
Cc1cc(O)ccc1N=Cc1c(C(F)(F)F)[nH][nH]c1=O	94*	74*	89*	98*	31*	x	Fam108b confirm=0;pPAFAH confirm=10;PAD4 FP conf=2
COCCn1c(N)c(C(=O)NCC2CCCO2)c2nc3ccccc3nc21 (stereo unspecified)	102*	10	38*	76*	61*	5	Fam108b confirm=-7;PAD4 FP conf=-18
Cc1cccc(CSc2nnc(-c3ccco3)o2)c1	12	3	2	-4	3	x
O=C(CC1CCCC1)Nc1ccc(Cl)c(S(=O)(=O)N2CCOCC2)c1	x	13	x	1	x	x
CN1CCc2cc3c(c4c2[C@H]1[C@H](O)c1ccccc1-4)OCO3	69*	19	10	37*	6	30	PAD4 FP conf=34*
CCOC(=O)Cn1nc(-c2ccc(Cl)cc2)cc1N	-2	1	-1	-3	-1	x
N#CCN(CC#N)C(=O)C1c2ccccc2Oc2ccccc21	19	62*	77*	56*	91*	x	Fam108b confirm=-9;pPAFAH confirm=3;PAD4 FP conf=2
Cc1[nH]c2ccccc2c1/C=N/NC(=O)CCC(=O)NCc1ccccc1	-5	3	14	3	2	x
O=C(OCc1ccccc1Cl)c1cccnc1Cl	1	10	2	0	3	x
CCOC(=O)Cn1ncn(-c2ccc(OC(F)(F)F)cc2)c1=O	9	-9	-3	0	-2	x
CC(=O)[C@]1(O)Cc2c(O)c3c(c(O)c2[C@@H](O[C@H]2C[C@H](N)[C@H](O)[C@H](C)O2)C1)C(=O)c1ccccc1C3=O	67*	59*	72*	84*	71*	59*	Fam108b confirm=73*;Fam108b inh=20;pPAFAH confirm=69*;PAD4 FP conf=89*
CC1Oc2cc3oc4c(O)c(O)ccc4c(=O)c3c(O)c2C1(C)C (stereo unspecified)	45*	75*	5	-2	-11	6	pPAFAH confirm=83*
CCOC(=O)C1=C(SCC)c2cc3c(n2C1=O)CCCC3	38*	11	8	5	23*	21	Fam108b confirm=14
CC1(c2ccc(C#N)cc2)NC(=O)N(CC(=O)Nc2cc(S(=O)(=O)N3CCOCC3)ccc2Cl)C1=O (stereo unspecified)	9	2	2	-1	1	x
CC1=CC(C)(C)N2C(=O)C(=Nc3ccc(O)cc3)c3cccc1c32	97*	22	44*	26*	16	17	PAD4 FP conf=2
C=C1c2cccc(C(F)(F)F)c2O[C@H](C(=O)OCC)[C@H]1OC	x	0	x	3	x	x
SMILES	GSTO1 counter	pPAFAH inh	PME-1 inh	PAD4 FP inh	Fam108B inh	GSTO1 inh conf	others
CCCCNC(=O)Oc1c(Br)cc2sc(=O)oc2c1Br	66*	52*	-10	-10	26*	19	Fam108b confirm=1
CN1CCc2c(sc(NC(=O)c3cc(Cl)sc3Cl)c2C(N)=O)C1	-13	1	0	0	1	x
COc1cc(/C=C2/C(=O)N(c3ccc([N+](=O)[O-])cc3)N=C2N2CCOCC2)ccc1O	89*	2	24	70*	8	10	PAD4 FP conf=2
COc1ccc(NC(=O)/C(=C/c2cccnc2)NC(=O)c2cccs2)cc1	-3	4	2	1	1	x
Oc1ccc(N=Cc2ccc(-c3cccs3)s2)cc1	82*	22	51*	18*	28*	6	Fam108b confirm=62*;Fam108b inh=0;PAD4 FP conf=7
CCCC1=Nc2cc(C(=O)N3CCC(C(=O)OCC)CC3)ccc2Sc2ccccc21	2	11	0	-1	0	x
COc1ccc(NC(=O)CCNC(=O)Cn2cnc3sc4c(c3c2=O)CCCC4)c(OC)c1	9	2	1	-2	-1	x
